# Reference: the OligoGym collection
# Molecular target: ZFAND2A
# Assay: pooled miR-30 sensor sort-seq; sequence = guide strand
# Conditions: shRNA
row,Sequence,sensor-assay potency score (higher = more potent)
1,TTGGGCACATACCATCTGCAGC,-1.16
2,AGTCTTTTCTGAACAATGCTTC,-1.25
3,TTCTGAACAATGCTTCCCCAAA,-1.18
4,TTACAGAGTGGGCATACTGGGA,-0.899
5,TTTTACTGGAAGAAAATCTAGC,-0.26
6,TACTGGGACGAGCACATCCTTC,-1.34
7,TCTCTTTCTTCTTGCAGCCCTC,-1.15
8,TTTCTGAACAATGCTTCCCCAA,-0.747
9,TACTGGAAGAAAATCTAGCTGC,0.313
10,TTCTCTTTCTTCTTCCCAGGGT,0.483
11,TACCATCTGCAGCATCTCTTTC,-0.989

# Molecular target: ZFAND6
# Assay: as above
# Conditions: shRNA
row,Sequence,sensor-assay potency score (higher = more potent)
1,TTCCTGCACATGAAACAGCGAT,-1.19
2,TAGAGTCTAATGCTGACTGGGC,-0.0965
3,TACTACTATTCTGTCTTTGAAG,-0.924
4,TTATTCTACCATTACTACTATT,-1.18
5,TTTTCACCAACAACTACTGGAT,-0.128
6,AAGATGTAGAGTCTAATGCTGA,-0.785
7,TCTACCATTACTACTATTCTGT,0.0585
8,TTCCATAAAATCCACAGCCAGT,-1.07
9,TTTCTCAGCAGCATCGGCTTTG,-0.787
10,TTGTGTACATCTGAGTAACGGT,-0.562
11,TAGATGAAGATGTAGAGTCTAA,-0.473
12,TAGCATACTGAACACATGCCAT,-0.592
